Measurements published in PubChem BioAssay (NCI).
The panel holds about 79,000 compounds, 15% with a hit somewhere; the sample as a whole holds those more often. Calls of active or inactive are those of the source. Cut-off read from the data, not from the text of the source: active = growth inhibition above about 70%; inactive = the rest.

assay: NCI Yeast Anticancer Drug Screen. Data for the cln2 rad14 strain (AID 165);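 note: 0% = growth equal to vehicle treated cultures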; conditions: S. cerevisiae cln2 rad14 strain, at 50.0 µM (retest, dose inferred, filed as 5.0), stronger effect = higher value
Summary of the method: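 Yeast carrying cln2 and rad14 alterations (cell cycle control and DNA damage repair) were exposed to compounds. Growth inhibition was measured against vehicle-treated controls.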

Structure (SMILES)	growth inhibition
COc1ccc(-c2cc3ccccc3c(=O)n2Cc2ccccc2)cc1	57% (inactive)
CN(C)CCCNCC(=O)Nc1ccc(S(=O)(=O)c2ccc(NC(=O)CNCCCN(C)C)cc2)cc1	66% (inactive)
O=C1NN=C(c2ccc(Cl)cc2)CC1C1C(=O)N(c2ccccc2)N=C1c1ccccc1 (stereo not given)	97% (active)
Cc1ccc(S(=O)(=O)NCCSSCCNS(=O)(=O)c2ccc(C)cc2)cc1	96% (active)
O=C(CC(=O)c1ccccc1)CC(=O)c1ccccc1Br	75% (active)
Nc1ncc2ccccc2c1-c1ccc(NC(=O)CCCl)cc1	23% (inactive)
CC1=NC(=Cc2cccc(Cl)c2)C(=O)N1n1c(-c2ccccc2)nc2ccccc2c1=O	84% (active)
CCCOC(=O)CCCC(=O)N(CC)CC	0% (inactive)
C=C1C(=O)[C@@]23CC[C@H]4[C@@](C)(CCC[C@@]4(C)C(=O)OC)[C@@H]2CC[C@]1(O)C3	99% (active)
CCCCN(CCCC)CCC(=O)c1ccc2c(ccc3ccccc32)c1	99% (active)
CC1CCC2(C)C(CC=C(C=O)C2(O)C=O)C12CO2 (stereo not given)	99% (active)
CN(C)CC1CC/C(=C\c2ccc(Cl)c(Cl)c2)C1=O (stereo not given)	99% (active)
CCS(=O)(=O)c1ccc(NC(=O)OC2CCCCCCC2)cc1	88% (active)
CC(=O)OC1CCCCCCCCCCC12OCCO2 (stereo not given)	96% (active)
CC(=O)OCc1cc2c(s1)C(=O)c1sccc1C2=O	21% (inactive)
O=C1C=CC(=O)c2nc3ccccc3nc21	99% (active)
Cc1ccccc1C1c2c(C)cccc2C(=O)CC1CC(=O)O (stereo not given)	70% (active)
CCOC(=O)c1c(N)sc2c1CCCCC2	-52% (inactive)
CCCCC(O)CCCC	13% (inactive)
Nc1nn2c(C(Br)Br)cc(C(Br)Br)nc2c1[N+](=O)[O-]	99% (active)
COC(=O)c1n[nH]c(C(C)C)c1N=NN(C)C	98% (active)

same assay, conditions: S. cerevisiae cln2 rad14 strain, at 50.0 µM, stronger effect = higher value

Structure (SMILES)	growth inhibition
O=[N+]([O-])c1ccc(N2N=NC(CN3CCOCC3)C2N2CCOCC2)cc1 (stereo not given)	24.5% (inactive)
FC(F)(F)c1ccccc1NC(=S)SCc1ccco1	52.1% (inactive)
O=C(c1ccc(Cl)cc1)C1N=NCC1c1ccccc1 (stereo not given)	12.8% (inactive)
COc1cc(C2c3cc4c(cc3[C@@H](OCCN)[C@H]3COC(=O)C23)OCO4)cc(OC)c1O (stereo not given in full)	49.6% (inactive)
CC(C)(C)c1cc2c(c(C(C)(C)C)c1O)CC(=O)O2	53.8% (inactive)
CCCCCCCCCCCCCCCCCCSSCCCCCCCCCCCCCCCCCC	80.9% (active)
c1ccc2c(c1)OCC(CNCCNCC1COc3ccccc3O1)O2 (stereo not given)	87% (active)
CC(=O)C(C(C)=O)C1C=CC=CC=C1	80% (active)
c1ccc2c(c1)ccc1c[n+]3c4ccccc4ccc3n12	87% (active)
CC(=O)C(=C(I)I)c1ccccc1	30.8% (inactive)
O=C1c2ccccc2CN1Cc1ccc(Cl)c(Cl)c1	45.5% (inactive)
CC1CC(N)=NC1C(=O)NCCC#N (stereo not given)	72% (active)
CC(=O)CC(C)=NCCN=C(C)CC(C)=O.[Pd]	53% (inactive)
CCOc1ccccc1NC1=C(Cl)C(=O)c2ccccc2C1=O	97% (active)
CCN1C2=NCCN2S(=O)(=O)c2ccccc21	-20.6% (inactive)
O=C(Cc1nc2ccccc2s1)C(=O)Nc1ccc(Cl)cc1	75% (active)
O=C(CCn1[nH]c(=O)c(Cl)c(Cl)c1=O)NNc1ccc([N+](=O)[O-])cc1[N+](=O)[O-]	-2.45% (inactive)
COc1cccc(C2c3cc4c(cc3OC(NNc3ccccc3)C2C)OCO4)c1OC (stereo not given)	27.1% (inactive)
COc1ccc(-c2cc3ccccc3c(=O)n2Cc2ccccc2)cc1	74% (active)
CN(C)CCCNCC(=O)Nc1ccc(S(=O)(=O)c2ccc(NC(=O)CNCCCN(C)C)cc2)cc1	78.1% (active)

Structure (SMILES)	growth inhibition
O=C1NN=C(c2ccc(Cl)cc2)CC1C1C(=O)N(c2ccccc2)N=C1c1ccccc1 (stereo not given)	96.3% (active)
Cc1ccc(S(=O)(=O)NCCSSCCNS(=O)(=O)c2ccc(C)cc2)cc1	94% (active)
O=C(CC(=O)c1ccccc1)CC(=O)c1ccccc1Br	85.5% (active)
Nc1ncc2ccccc2c1-c1ccc(NC(=O)CCCl)cc1	-4.85% (inactive)
CC1=NC(=Cc2cccc(Cl)c2)C(=O)N1n1c(-c2ccccc2)nc2ccccc2c1=O	78% (active)
CCCOC(=O)CCCC(=O)N(CC)CC	71.5% (active)
C=C1C(=O)[C@@]23CC[C@H]4[C@@](C)(CCC[C@@]4(C)C(=O)OC)[C@@H]2CC[C@]1(O)C3	92.2% (active)
CCCCN(CCCC)CCC(=O)c1ccc2c(ccc3ccccc32)c1	87% (active)
CC1CCC2(C)C(CC=C(C=O)C2(O)C=O)C12CO2 (stereo not given)	92.9% (active)
CN(C)CC1CC/C(=C\c2ccc(Cl)c(Cl)c2)C1=O (stereo not given)	91.3% (active)
CCS(=O)(=O)c1ccc(NC(=O)OC2CCCCCCC2)cc1	88.8% (active)
CC(=O)OC1CCCCCCCCCCC12OCCO2 (stereo not given)	63.6% (inactive)
CC(=O)OCc1cc2c(s1)C(=O)c1sccc1C2=O	86.2% (active)
O=C1C=CC(=O)c2nc3ccccc3nc21	-16.7% (inactive)
Cc1ccccc1C1c2c(C)cccc2C(=O)CC1CC(=O)O (stereo not given)	13.3% (inactive)
CCOC(=O)c1c(N)sc2c1CCCCC2	27.6% (inactive)
CCCCC(O)CCCC	22.2% (inactive)
Nc1nn2c(C(Br)Br)cc(C(Br)Br)nc2c1[N+](=O)[O-]	99.4% (active)
COC(=O)c1n[nH]c(C(C)C)c1N=NN(C)C	99% (active)
